# Shown are actives, neighbours in structure and some others; about 21% of the full set was active somewhere.
# IL-1B inflam inh – qHTS for Inhibitors of Inflammasome Signaling: IL-1-beta AlphaLISA Primary Screen. THP-1 LPS/ATP IL-1B secretion, AlphaLISA, 16 h; stronger effect = lower value. activity change, % at 57.5 µM. hit rate 4.7% among 360,000. AID 743279, 2014; in the data active = activity change below about -50%; inconclusive = mostly about -30% to -49%
#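 Secreted IL-1B measured by AlphaLISA bead assay after 16 h compound exposure of THP-1 cells; compounds (final up to 57.5 uM) added 1 h before LPS (250 ng/mL) and ATP (1.25 mM) stimulation; lower signal means less secretion.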
# ELG1 repair inh – qHTS screen for small molecules that inhibit ELG1-dependent DNA repair in human embryonic kidney (HEK293T) cells expressing luciferase-tagged ELG1; HEK293T ELG1-luciferase reporter, luminescence, 16 h; DNA damage induced by 5-fluorouridine; Potency, µM (highest dose often 46.1 µM), for inactives: at the highest dose activity change, negative = inhibition, hits mostly inhibitors; hit rate 2.3% among 330,000; AID 504467, 2011; also: potency is read from the fitted curve at half-maximal effect; nearly all actives have a fitted effect of over 55% in size
#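 In this reporter screen, reduction of luminescence relative to DMSO vehicle indicated activity. Compounds and 5-fluorouridine were added together to 2,000 cells per well, incubated for 16 hr at 37 °C, then developed with ONE-Glo.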
# RORg inh – qHTS for inhibitors of ROR gamma transcriptional activity | Nuclear receptor ROR-gamma (Mus musculus), P51450 | Drosophila S2 Gal4-RORgamma UAS-luciferase reporter, 20 h | Potency, µM (top dose mostly 53.6 µM), inactives show at the highest dose activity change, negative = inhibition, most hits filed as inhibitors | hit rate 5.4% among 310,000; also: potency is read from the fitted curve at half-maximal effect; nearly all actives have a fitted effect of over 60% in size
# Target sequence (P51450 whole entry, looked up, the tested form may be a part): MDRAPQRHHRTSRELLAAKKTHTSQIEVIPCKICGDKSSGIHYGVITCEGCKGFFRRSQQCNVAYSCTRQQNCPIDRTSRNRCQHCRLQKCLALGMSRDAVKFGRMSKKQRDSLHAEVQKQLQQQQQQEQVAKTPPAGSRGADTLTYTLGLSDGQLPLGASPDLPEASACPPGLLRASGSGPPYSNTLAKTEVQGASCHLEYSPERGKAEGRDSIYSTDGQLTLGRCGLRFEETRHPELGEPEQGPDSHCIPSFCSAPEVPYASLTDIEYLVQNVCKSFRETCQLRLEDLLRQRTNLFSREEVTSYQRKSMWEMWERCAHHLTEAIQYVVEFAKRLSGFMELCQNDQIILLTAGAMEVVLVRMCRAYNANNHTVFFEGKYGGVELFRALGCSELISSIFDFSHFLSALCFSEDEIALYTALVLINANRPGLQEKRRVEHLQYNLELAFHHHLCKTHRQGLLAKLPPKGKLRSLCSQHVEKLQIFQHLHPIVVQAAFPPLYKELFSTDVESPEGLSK
#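 Drosophila Schneider cells stably carrying a metallothionein-driven Gal4 DBD–ROR gamma fusion and a UAS-Photinus luciferase reporter were exposed to compound for 1 hr, then induced with copper sulfate (700 uM final) for 20 hr at ambient temperature before luminescence reading.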
# DT40 TDP1 no CPT – qHTS for Inhibitors of human tyrosyl-DNA phosphodiesterase 1 (TDP1): qHTS in cells in absence of CPT; DT40 Tdp1-/- hTDP1 cells, no CPT, ATP luminescence, 48 h; Potency, µM (doses to about 46.2 µM), for inactives: at the highest dose activity change, negative = growth inhibition, hits mostly inhibitors; hit rate 15% among 420,000; also: potency is read from the fitted curve at half-maximal effect; nearly all actives have a fitted effect of over 55% in size
#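 Growth kinetics read by CellTiter-Glo luminescence after ≥48 hr at 37 °C. Cells: DT40 Tdp1-/- stably carrying human TDP1, 400 per well, compound exposure in the absence of CPT (DMSO vehicle).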
# Gal4-VP16 FLuc – VP16 counterscreen qHTS for inhibitors of ROR gamma transcriptional activity | Drosophila S2 Gal4-VP16 UAS-luciferase, luminescence, 20 h | Potency, µM (doses to about 53.6 µM), inactives show top-dose activity, negative = inhibition, actives largely listed as inhibitors | hit rate 3.5% among 310,000 | AID 2546, 2010;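 also: Gal4-VP16 expression switched on by copper sulfate through the metallothionein promoter; potency is read from the fitted curve at half-maximal effect; nearly all actives have a fitted effect of over 50% in size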
# DT40 TDP1 CPT – qHTS for Inhibitors of human tyrosyl-DNA phosphodiesterase 1 (TDP1): qHTS in cells in presence of CPT | hit rate 12% among 420,000 | Potency, µM (series often up to 46.2 µM), for the others: at the highest dose activity change, negative = growth inhibition, usual class: inhibitors | chicken DT40 Tdp1-/-;hTDP1 cells + 20 nM CPT, ATP luminescence, 48 h; also: potency is read from the fitted curve at half-maximal effect; nearly all actives have a fitted effect of over 55% in size
#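 Chicken DT40 Tdp1-/- cells stably complemented with human TDP1 were seeded at 400 cells/well in medium containing 20 nM camptothecin, exposed to pin-transferred compounds, and grown at 37 °C for at least 48 hr. Viability was read as ATP luminescence.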
# An asterisk follows results filed as active; ? = inconclusive; · = no result shown; [ ] = remark or other dose. Unless noted, calls follow the shape of the dose curve; as a rule, active = well fitted curve in the direction sought with a large enough effect; inconclusive = small, poorly fitted or top-dose-only effect, or another doubt; inactive = no such curve, though single readings can be large; an effect the other way counts as inactive or inconclusive. % is scaled to controls: 0 for no effect and ±100 for the full control effect.
SMILES,IL-1B inflam inh,ELG1 repair inh,RORg inh,DT40 TDP1 no CPT,Gal4-VP16 FLuc,DT40 TDP1 CPT
Cc1ccccc1CSc1nccn1-c1ccccc1,-20,?,2.5µM*,?,13µM*,-24%
O=c1c2ccccc2nc(-c2cccs2)n1-c1cccc2ccccc12,-1,-8%,?,21µM*,-2%,?
CCn1c(COc2ccc3c(c2)OCO3)nnc1SCC(=O)c1ccccc1,-4,?,13%,?,13µM*,?
CCOC(=O)C1=C(COC(=O)CCOc2ccccc2)NC(=O)NC1C (stereo unspecified),5,0%,·,23µM*,·,23µM*
Cc1ccc2c(c1)sc1nc(-c3cc4cc(Cl)ccc4oc3=O)cn12,·,·,·,-12%,·,14%
COc1ccccc1NC(=S)NCc1cccnc1,-3,5%,3%,0%,-8%,1%
Cc1[nH]c(=O)[nH]c(=O)c1NC(=O)CSc1ncccc1-c1nc2ccccc2[nH]1,18,?,2%,-9%,-12%,0%
COc1ccc(-c2cc(C(F)(F)F)nc(S(=O)(=O)CCCC(=O)Nc3cccnc3Cl)n2)cc1OC,-107*,?,1.6µM*,3.7µM*,?,2.3µM*
CCCn1cc(S(=O)(=O)c2ccccc2)c(=O)c2cc(CC)ccc21,-50*,16%,22%,5%,6%,6%
Cc1ccnc(NC(=O)c2ccc(C(=O)c3ccccc3)cc2)c1,-17,?,·,21µM*,·,18µM*
COc1ccc(C2C=C(c3ccc(Br)s3)Nc3ncnn32)cc1OC (stereo unspecified),·,?,-112%,·,-2%[0.365 µM],·
CCc1ccc2nc(NC(=O)c3cc(C)on3)sc2c1,1,?,5.6µM*,8.2µM*,?,9.2µM*
Cc1cccc(C)c1OCC(O)CN(Cc1ccccc1O)C1CCCCC1 (stereo unspecified),-66*,?,-7%,10µM*,2%,16µM*
COC1(C#CC2C=CC(OC(C)=O)C(COC(C)=O)O2)CCCCC1 (stereo unspecified),·,·,25%[10 µM],·,9%[10 µM],·
CCOC(=O)c1c(-c2ccc(Cl)cc2)c(C#N)c(=O)n(N)c1N,31,-6%,19%,0.52µM*,-6%,?
CN(Cc1ccccc1)S(=O)(=O)c1ccc(Cl)c(C(=O)N2CCC2)c1,0,-4%,·,?,·,?
CCC1CC(/C(C)=N/NC(N)=O)OC1=O (stereo unspecified),7,1%,-21%,0%,5%,4%
CCc1ccc(S(=O)(=O)c2cn(C)c3cc(N4CCOCC4)c(F)cc3c2=O)cc1,·,·,·,-29%,·,-29%
COc1cc(NC(=O)c2ccc(NC(=O)N3CCSc4ncccc43)cc2)cc(OC)c1,·,·,·,13µM*,·,15µM*
CCC1CN(S(=O)(=O)c2cc(-c3cc(C)no3)ccc2C)c2cc(Cl)ccc2O1 (stereo unspecified),·,·,·,23µM*,·,13µM*
CCCCn1c(-c2ccco2)nc2ccccc2c1=O,10,-1%,10%,16µM*,14%,?
COc1ccc(NC(=O)Cn2c(=O)oc3cc(S(=O)(=O)N4CCC(C)CC4)ccc32)c(OC)c1,·,·,·,8.2µM*,·,21µM*
COc1ccccc1N(CC(=O)NCCSCc1ccccc1)S(C)(=O)=O,-5,-24%,7%,-22%,-3%,-24%
CC(C)(C)C1CCC(=NNC(=O)CN(c2ccccc2)S(C)(=O)=O)CC1 (stereo unspecified),-15,4%,-10%,-5%,2%,1%
O=C(CCc1ccccc1)Nc1nnc(-c2cccs2)o1,1,13%,6.3µM*,-19%,10µM*,-7%
SMILES,IL-1B inflam inh,ELG1 repair inh,RORg inh,DT40 TDP1 no CPT,Gal4-VP16 FLuc,DT40 TDP1 CPT
Cc1nn(C)cc1C1Nc2ccccc2C(=O)N1O (stereo unspecified),-10,17%,?,-25%,2%,-12%
COc1cc(NC(=O)c2cccnc2Sc2ccc(Cl)cc2)cc(OC)c1OC,1,8.2µM*,?,?,0%,?
COc1ccccc1-c1cc(C(=O)Nc2cc(OC)c(OC)c(OC)c2)no1,·,·,·,0.65µM*,·,0.52µM*
O=C(Nc1ccc(NC(=S)NC(=O)c2cccs2)cc1)c1ccco1,-7,-5%,11µM*,1%,-22%,-8%
O=c1c(Br)ccc(Br)cc1Br,-100*,·,·,0.065µM*,·,0.029µM*
O=S(=O)(/N=C(/Sc1ccccc1)c1ccccc1)c1ccc(Cl)cc1,·,·,·,16µM*,·,?
COC(=O)C[C@H]1CC[C@H](NC(=O)Nc2ccccc2F)[C@@H](CO)O1,-8,·,·,23µM*,·,23µM*
COc1ccc(/C=C/C(=O)OCC(=O)NC(C)CCc2ccccc2)cc1OC (stereo unspecified),4,-17%,·,-10%,·,-18%
CC(C)OCCCNC(=O)CCCn1c(SCC(N)=O)nc2c(sc3ccccc32)c1=O,·,·,·,-29%,·,?
CCc1cccc2sc(N(CCCN3CCOCC3)C(=O)CS(=O)(=O)c3ccccc3)nc12,-14,-5%,·,?,·,?
OC[C@@H]1CN(Cc2ccc(-c3ccccc3)cc2)C[C@H](n2cnc3c(NCc4ccc(F)cc4)ncnc32)O1,-7,·,·,3.7µM*,·,4.1µM*
CC(C)Cc1ccc(C(C)C(=O)Nc2ccc(O)cc2)cc1 (stereo unspecified),3,?,?,13µM*,18µM*,23µM*
Cc1ccc(S(=O)(=O)N2CCOCC2)cc1C(=O)N(C)CCOc1ccc(Cl)cc1,-16,0%,11%,16µM*,-1%,?
CCCNC(=O)C1(C)CCCN(C(=O)c2ccc(C)c(F)c2)C1 (stereo unspecified),0,·,·,-21%,·,-19%
Cc1ccc(N(Cc2ccccc2)C(=O)c2ccc(F)c(S(=O)(=O)N3CCOCC3)c2)cc1,9,-1%,·,23µM*,·,?
COC(=O)C1=C(C)N(Cc2ccccc2)C(=O)N[C@H]1CCc1ccccc1,0,·,·,5%,·,7%

# From PubChem BioAssay
